Hits are enriched below; roughly 11% of the tested compounds scored in any of these assays.
Gal4-VP16 FLuc: inhibits Gal4-VP16 luciferase reporter, ROR gamma counter-screen; Potency, µM (highest dose often 53.6 µM), for the others: at the top dose activity, negative = inhibition, hits mostly inhibitors; Drosophila S2 Gal4-VP16 UAS-luciferase, luminescence, 20 h; AID 2546; actives 3.5% (n = 310,000);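 further: Gal4-VP16 expression switched on by copper sulfate through the metallothionein promoter; potency means the concentration at half of the fitted maximal effect; on the % scale 0 is the no-effect control and ±100 the full control effect; nearly all actives have a fitted effect of over 50% in size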
SW480 rereplic: induces DNA re-replication in SW480 colon adenocarcinoma cells; actives 1.8% (n = 340,000); AID 624297; SW480 DNA re-replication, Hoechst DNA content imaging, 48 h; Potency, µM (series often up to 46.1 µM), for inactives: at the top dose re-replication activation, actives largely listed as activators; further: potency means the concentration at half of the fitted maximal effect; % of control where 0% means no effect; nearly all actives have a fitted effect of over 55% in size
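Quantitative HTS format with DMSO vehicle controls; 48 hr drug incubation at 37 C, then 40 min Hoechst staining and scanning imager measurement at 405 nm excitation.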
IL1B secr inh: inhibitors of inflammasome signaling (IL-1 beta secretion); THP-1 LPS/ATP IL-1B secretion, AlphaLISA, 16 h; stronger effect = lower value; activity change, % at 57.5 µM; actives 4.7% (n = 360,000); in the data active means activity change below about -50%; inconclusive means mostly about -30% to -49%; further: on the % scale 0 is the no-effect control and ±100 the full control effect
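THP-1 cells pretreated 1 hr with compounds (up to 57.5 uM final), then stimulated with LPS (250 ng/mL final) plus ATP (1.25 mM final); secreted IL-1B measured by AlphaLISA after 16 hr, decreased signal indicating inhibition.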
MCF10A rerep: DNA re-replication induction in MCF 10a cells; AID 624296; MCF 10A DNA re-replication, Hoechst nuclear intensity, 48 h; actives 2.9% (n = 350,000); Potency, µM (titrated, usually from 46.1 µM), without a hit: at the top dose activity, positive = re-replication, actives largely listed as activators; further: potency means the concentration at half of the fitted maximal effect; % of control where 0% means no effect; nearly all actives have a fitted effect of over 50% in size
RORg inh: ROR gamma (mouse) transcription inhibition; P51450; Drosophila S2 Gal4-RORgamma UAS-luciferase reporter, 20 h; Potency, µM (series often up to 53.6 µM), inactives show top-dose activity change, negative = inhibition, most hits filed as inhibitors; actives 5.4% (n = 310,000); AID 2551; further: potency means the concentration at half of the fitted maximal effect; on the % scale 0 is the no-effect control and ±100 the full control effect; nearly all actives have a fitted effect of over 60% in size
Target sequence (P51450 whole entry, looked up, the tested form may be a part): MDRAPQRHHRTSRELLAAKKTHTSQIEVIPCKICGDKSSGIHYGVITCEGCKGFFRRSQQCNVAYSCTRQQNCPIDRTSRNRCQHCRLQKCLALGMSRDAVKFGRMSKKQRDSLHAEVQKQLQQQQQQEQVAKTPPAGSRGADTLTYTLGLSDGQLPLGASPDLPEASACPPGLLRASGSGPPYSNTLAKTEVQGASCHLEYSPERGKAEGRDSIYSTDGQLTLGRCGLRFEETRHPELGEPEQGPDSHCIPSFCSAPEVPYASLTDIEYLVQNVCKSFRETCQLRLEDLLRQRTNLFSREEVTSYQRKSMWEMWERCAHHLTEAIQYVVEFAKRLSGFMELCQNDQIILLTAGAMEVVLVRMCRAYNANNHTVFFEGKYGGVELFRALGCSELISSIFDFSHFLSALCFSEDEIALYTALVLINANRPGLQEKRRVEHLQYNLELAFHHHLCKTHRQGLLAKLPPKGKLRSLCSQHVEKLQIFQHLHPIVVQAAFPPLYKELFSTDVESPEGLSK
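Drosophila Schneider cells stably carrying a metallothionein-driven Gal4 DBD–ROR gamma fusion and a UAS-Photinus luciferase reporter were exposed to compound for 1 hr, then induced with copper sulfate (700 uM final) for 20 hr at ambient temperature before luminescence reading.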
An asterisk follows results filed as active; ? = inconclusive; . = no result shown; [ ] = another dose, or the depositor's remark. Unless noted, the call rests on the fitted dose curve; in most records, active means well fitted curve in the direction sought with a large enough effect; inconclusive means small, poorly fitted or top-dose-only effect, or another doubt; inactive means no such curve, though single readings can be large; an effect the other way counts as inactive or inconclusive.

SMILES	Gal4-VP16 FLuc	SW480 rereplic	IL1B secr inh	MCF10A rerep	RORg inh
O=C(CCNC(=O)C1CCN(S(=O)(=O)c2ccccc2)CC1)NCc1ccncc1	-1%	-2%	1	-3%	2%
Fc1ccccc1NC(=S)NCCc1cccc(Cl)c1	10µM*	-6%	-88*	0%	7.1µM*
CCCOc1cccc(-c2nn(-c3ccccc3)cc2/C=C(\C#N)C(=O)NCCCn2ccnc2)c1	?	?	-58*	?	-21%
CCCSc1nc(=S)n(Cc2ccccc2)c(C)c1C(C)=O	?	2%	-3	2%	14µM*
O=C(CSc1nc2ccc(Nc3nc(N4CCCC4)nc(N4CCCC4)n3)cc2s1)NCc1ccco1	9%	-9%	0	5.8µM*	9%
CC1(C(=O)Nc2ccc3c(c2)OCCO3)CCC(=O)N1CCc1c[nH]c2ccccc12 (configuration not stated)	.	.	-10	.	.
COc1cccc(C(C)(O)c2nc(-c3ccc(N(C)C)cc3)cs2)c1 (configuration not stated)	.	.	-19	.	.
COc1cc(-c2cc(C(=O)NCc3ccc(S(N)(=O)=O)cc3)c3ccccc3n2)cc(OC)c1OC	1%	14%	-62*	11%	-17%
Cc1nn(-c2ccc(F)cc2)c(Cl)c1/C=C(\CCC(=O)O)c1nc2ccccc2s1	-6%	-2%	24	18µM*	3%
COc1ccc(C(CNS(=O)(=O)c2cccc(F)c2)N2CCCC2)cc1 (configuration not stated)	.	-1%	-16	3%	.
O=C(NCC1CCCO1)c1ccc(N2CCCCC2)nc1 (configuration not stated)	8%	-9%	23	-6%	?
S=C(NCCc1ccccn1)Nc1ccccc1Cl	13µM*	9.2µM*	9	14%	6.3µM*
OC1OC[C@H](O)[C@H](O)[C@H]1O (some centres not stated)	-8%	.	.	.	3%
CN(C)c1ccc(C(O)c2cc3ccccc3s2)cc1 (configuration not stated)	.	?	-2	?	.
CCOc1ccc(OCCC(=O)NNC(=O)c2cc(OC)c(OC)c(OC)c2)cc1	.	2%	6	3%	.
O=C(NC(=S)Nc1ccccn1)c1ccc([N+](=O)[O-])cc1	11µM*	?	0	0%	5µM*
O=C(O)[C@@H]1[C@@H]2C[C@H]3c4[nH]c5ccccc5c4CCN3C[C@@H]2CC[C@@H]1O	8%[17 µM]	2%[20.6 µM]	.	1%[20.6 µM]	-32%[16.9 µM]
O=C(Nc1nc2c(s1)CCCC2)c1ccc(S(=O)(=O)N2CCCc3ccccc32)cc1	?	8%	-1	?	11µM*
COC(=O)c1ccccc1NS(=O)(=O)c1ccc(NC(C)=O)cc1	-25%	6%	-84*	0%	15%
O=C(NNC(=O)c1ccccc1O)c1ccc(S(=O)(=O)Nc2ccccc2)cc1	.	11µM*	45	0%	.
Cc1cccc2nc(CSC(=N)N)c(Br)n12	0%	?	-68*	?	-7%
Cc1cc(N2CCN(c3ccccc3)CC2)n2cc(-c3ccccc3)nc2n1	-19%	-3%	-68*	?	22%
COc1cccc(Sc2ccccc2/C=N/NC(N)=O)c1	7%	6.5µM*	18	?	-6%
Cc1nc(N2CCOCC2)c2nc(-c3ccccc3)n(CCCN(C)C)c2n1	-8%	.	.	.	-2%
COCC(=O)N1CCC[C@@]2(CCN(C(=O)Nc3cccc(C#N)c3)C2)C1	-12%	.	.	.	4%
SMILES	Gal4-VP16 FLuc	SW480 rereplic	IL1B secr inh	MCF10A rerep	RORg inh
CCOC(=O)c1sc2nc3c(SCC(=O)O)cc(C(=O)c4ccccc4O)cn3c(=O)c2c1C	-7%	16%	15	1%	-1%
O=C(CO/N=C/c1c(Cl)cccc1Cl)NNC(=O)c1cccc(Cl)c1	2%	-18%	5	2%	-16%
CCOc1ccc(-c2nc3scc(-c4cccs4)c3c(=O)[nH]2)cc1	15%	21%	0	1.5µM*	9%
CC(C)N(C)c1ncnc2c1ncn2[C@H]1CN(Cc2ccc(-c3ccccc3)cc2)C[C@@H](CO)O1	.	.	-13	.	.
CN1C(=O)CC2(C)C1=CCc1scnc12 (configuration not stated)	.	.	14	.	.
O=C(/C=C/c1ccncc1)c1ccc(NC(=O)c2ccccc2F)cc1	?	4.1µM*	-104*	3.7µM*	?
CCOc1ccc(Nc2c3ccccc3nc3ccccc23)cc1	?	4.6µM*	-93*	3.3µM*	18%
COc1cccc(/C=C/C(=O)OCC(=O)Nc2ccc(S(=O)(=O)N3CCCC3)cc2)c1	-9%	5%	-12	?	29%
S=C(NCCc1ccccc1)Nc1ccc(Br)cn1	5µM*	-5%	65	0%	0.28µM*
COc1ccc(Cc2nc3c([nH]2)c(=O)n(C)c(=O)n3C)cc1OC	.	-7%	6	-2%	.
Cc1ccc(NC2=C(N3CCOCC3)C(=O)c3ccccc3C2=O)cc1	-1%[0.365 µM]	1%	-100*	1%	?
COc1ccc(S(=O)(=O)NNS(=O)(=O)c2ccc(OC)c(OC)c2)cc1OC	.	.	29	.	.
CO[C@@H]1CN(C)C(=O)c2cc(NC(=O)Nc3cc(F)ccc3F)ccc2OC[C@H](C)N(C(=O)c2cnccn2)C[C@@H]1C	.	.	11	.	.
CC(C)=CCC/C(C)=C/CO/N=C1/[C@H]2O[C@@H]2[C@@H](O)[C@H]2[C@H]1CCn1c(=O)n(-c3ccccc3)c(=O)n12	9%[10 µM]	.	.	.	14%[10 µM]
Cc1ccc(NC(=O)COC(=O)c2nn(-c3ccc(Cl)cc3)cc2O)cc1	.	0%	-1	?	.
O=C(Nc1ccc(Cl)c(S(=O)(=O)N2CCOCC2)c1)c1ccc(OCC2CCCO2)cc1 (configuration not stated)	?	-18%	-95*	18µM*	-12%
CN(CCC#N)C(=S)Nc1ccc(Oc2ccccc2)cc1	19%	0%	25	1%	36%
COc1ccc2c(c1)c(=O)c(C(=O)c1ccccc1)cn2Cc1ccccc1	-23%	16µM*	-5	?	-18%
CC(=NC1CC1)c1c(-c2ccccc2)[nH]n(-c2nc3ccccc3s2)c1=O	?	?	.	-1%	1.3µM*
Cc1ccc(Cn2ccsc2=NC(=O)COC(=O)c2ccc(NC(=O)CC#N)cc2)cc1	.	-44%	-9	17%	.
CC(C)Cn1c(CNC(=O)c2ccccc2)nc2ccccc21	?	2%	?	0%	16µM*
